Most compounds without a hit are left out; they make up all but 4.7% or so of the library.
DRD3 agonist: activates the human D3 dopamine receptor; AID 652048; max activation, %; 410,000 tested, 0.58% active; D3R DiscoveRx beta-arrestin cells, luminescence, 90 min; P35462; in the data active means max activation above about 30%; further: 0% is about no effect
Target sequence (P35462 whole entry, looked up): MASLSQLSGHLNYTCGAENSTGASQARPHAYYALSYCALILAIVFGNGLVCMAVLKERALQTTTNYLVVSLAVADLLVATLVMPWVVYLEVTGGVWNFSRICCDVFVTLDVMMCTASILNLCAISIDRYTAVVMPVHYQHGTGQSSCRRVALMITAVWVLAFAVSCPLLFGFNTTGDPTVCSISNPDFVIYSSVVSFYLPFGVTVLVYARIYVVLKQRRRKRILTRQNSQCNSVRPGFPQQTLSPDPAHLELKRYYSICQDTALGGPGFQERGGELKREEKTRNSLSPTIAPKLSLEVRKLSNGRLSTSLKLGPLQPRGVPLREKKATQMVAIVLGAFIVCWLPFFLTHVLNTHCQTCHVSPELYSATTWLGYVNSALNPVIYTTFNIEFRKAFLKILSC
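Agonist-mode cell screen: cells plated at 1500/well and incubated overnight at 37 °C, then exposed to library compounds for 90 min at 37 °C. Detection reagent was added for 30–60 min at room temperature, and luminescence was read.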
TGFb SMAD3 inh: TGF-b pathway inhibition; AID 588855; HepG2 CAGA-GFP TGF-b/SMAD3 reporter, GFP fluorescence, 18 h; TGF-beta stimulated, 500 pg/mL final; Potency, µM (top dose mostly 46.1 µM), for the others: at the top dose activity, negative = inhibition, actives largely listed as inhibitors; 410,000 tested, 1.2% active; further: potency means the concentration at half of the fitted maximal effect; on the % scale 0 is the no-effect control and ±100 the full control effect; nearly all actives have a fitted effect of over 65% in size
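HEPG2 CAGA-GFP cells (1000/well, DMEM with 1% FBS) were pre-incubated 2 h at 37 degrees C, given compound by pin tool, then stimulated with TGF-beta at 500 pg/mL final for 18 h before per-cell GFP fluorescence imaging.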
ATXN viability: reduces viability in counter-screen for ATXN expression inhibitors | S2 cells (HEK-293 line with an ATXN2-luciferase reporter) viability, CellTiter-Fluor protease fluorescence, 24 h | Potency, µM (series often up to 56.7 µM), usual class: cytotoxic | 400,000 tested, 0.49% active; further: potency means the concentration at half of the fitted maximal effect; nearly all actives have a fitted effect of over 40% in size
HepG2 tox-1: HepG2 cytotoxicity, counter-screen for TGF-b inhibitors. HepG2 CAGA-GFP viability, ATP luminescence, 18 h. Potency, µM (titrated, usually from 46.1 µM), without a hit: at the top dose activity change, negative = cytotoxicity, usual class: cytotoxic. 410,000 tested, 0.76% active. AID 588856; further: potency means the concentration at half of the fitted maximal effect
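HepG2 CAGA-GFP cells (1000/well, DMEM with 1% FBS) received compound, then TGF-beta at 500 pg/mL final, and were incubated 18 hours at 37 degrees C. Viability was read by CellTiter-Glo luminescence. Media-only wells were set as complete cell-killing and DMSO as no toxicity.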
D3 antag: blocks the human D3 dopamine receptor; D3R cells, DiscoveRx beta-arrestin luminescence, antagonist mode; hits give low values; max response, negative = inhibition, %; 360,000 tested, 2.5% active; in the data active means max response below about -50%; inconclusive means no clear call, values can overlap the other calls; further: on the % scale 0 is the no-effect control and ±100 the full control effect
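Cells plated overnight at 1500 cells/well, then exposed to library compounds with dopamine controls for 90 minutes at 37 degrees C. DiscoveRx reagent added for 30–60 minutes at room temperature; luminescence read, quantitative HTS format.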
ATXN2 expr inh: inhibitors of ATXN2 expression. Potency, µM (series often up to 57 µM), for the others: top-dose activity change, negative = inhibition, most hits filed as inhibitors. 360,000 tested, 0.72% active. HEK-293 ATXN2-luciferase reporter, luminescence, 24 h; further: potency means the concentration at half of the fitted maximal effect; on the % scale 0 is the no-effect control and ±100 the full control effect; nearly all actives have a fitted effect of over 55% in size
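qHTS (up to 57 uM final) was run with 24 h compound exposure of reporter cells at 37 °C. Each well was multiplexed: SteadyGlo luminescence measured ATXN2-luciferase expression after a fluorogenic Gly-Phe-AFC viability readout (25 uM final).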
TGFb CAGA inh: TGF-b pathway inhibition, cherry-pick retest; shares compounds with TGFb SMAD3 inh; HepG2 CAGA-GFP TGF-b reporter, GFP fluorescence, 18 h; cells stimulated with TGF-beta, 500 pg/mL; Potency, µM (highest dose often 46.1 µM), without a hit: at the highest dose activity, negative = inhibition, actives largely listed as inhibitors; 1,600 tested, 63% active; AID 720534; further: potency means the concentration at half of the fitted maximal effect; on the % scale 0 is the no-effect control and ±100 the full control effect; nearly all actives have a fitted effect of over 65% in size
HepG2 tox-2: counter-screen for TGF-b inhibitors: cytotoxicity in HepG2 cells; shares compounds with TGFb SMAD3 inh; HepG2 CAGA-GFP viability, ATP luminescence, 18 h; cells stimulated with TGF-beta, 500 pg/mL; Potency, µM (doses to about 46.1 µM), without a hit: at the top dose activity, negative = cytotoxicity, actives largely listed as inhibitors; 1,600 tested, 27% active; AID 720535; further: potency means the concentration at half of the fitted maximal effect; on the % scale 0 is the no-effect control and ±100 the full control effect; nearly all actives have a fitted effect of over 70% in size
TGFb CCL64 inh: blocks TGF-b signaling in CCL64 reporter cells; shares compounds with TGFb SMAD3 inh; CCL64 CAGA-GFP reporter, TGF-b stimulated, GFP fluorescence, 18 h; Potency, µM (doses to about 46.1 µM), for inactives: top-dose activity, negative = inhibition, hits mostly inhibitors; 1,600 tested, 41% active; AID 720536; further: potency means the concentration at half of the fitted maximal effect; nearly all actives have a fitted effect of over 65% in size
TGFb COP inh: blocks TGF-b signaling in HepG2 COP reporter; AID 720537; HepG2 COP-GFP TGF-b reporter, GFP fluorescence, 18 h; cells stimulated by added recombinant TGF-beta; shares compounds with TGFb SMAD3 inh; Potency, µM (series often up to 46.1 µM), without a hit: top-dose activity, negative = inhibition, hits mostly inhibitors; 1,600 tested, 3% active; further: potency means the concentration at half of the fitted maximal effect; nearly all actives have a fitted effect of over 70% in size
Starred values were filed as active, the others as inactive; i = inactive; ? = inconclusive; . = no result given. Unless noted, the call rests on the fitted dose curve; in most records, active means well fitted curve in the direction sought with a large enough effect; inconclusive means small, poorly fitted or top-dose-only effect, or another doubt; inactive means no such curve, though single readings can be large; an effect the other way counts as inactive or inconclusive.

SMILES	DRD3 agonist	TGFb SMAD3 inh	ATXN viability	HepG2 tox-1	D3 antag	ATXN2 expr inh	TGFb CAGA inh	HepG2 tox-2	TGFb CCL64 inh	TGFb COP inh
CC1CCCN(S(=O)(=O)c2ccc(NC(=O)CNC3CCCC3)cc2)C1 (centres undefined)	-19.7	-11.0%	i	-25.7%	-9.4	?	.	.	.	.
COc1ccc(C(=O)NC(=S)Nc2ccc(CN3CCOCC3)cc2)cc1	11.6	0.0%	?	-52.9%	10.5	10.6%	.	.	.	.
COC(=O)c1cc(CNC(=O)c2cccc(N(C)C)c2)cc(NC(=O)c2ccccc2Cl)c1	.	.	i	.	.	.	.	.	.	.
OC(c1cc(-c2ccc(C(F)(F)F)cc2)nc(C(F)(F)F)c1)C1CCCCN1 (centres undefined)	0.0	2.82µM*	3.16µM*	-83.8%	21.4	.	6.51µM*	23.1µM*	23.1µM*	?
Cc1cc2c(c(-c3cnccn3)c1)OC(CNC(=O)c1ccccc1C(F)(F)F)C2 (centres undefined)	.	.	i	.	.	.	.	.	.	.
CCN1C(=O)[C@H]2[C@@H](c3ccc(-c4ccc(OC)cc4)c(OC)c3)N[C@@](C)(C(=O)OC)[C@H]2C1=O	5.9	17.4%	?	-6.0%	-1.3	10.0%	.	.	.	.
C=CCn1c(SCC(=O)NCc2ccco2)nnc1-c1cccc(N(C)C)c1	.	?	.	-31.6%	.	.	.	.	.	.
CCC(C)Nc1nc(-c2ccccn2)nc2ccccc12 (centres undefined)	-5.7	?	?	-14.3%	-4.3	?	14.6µM*	?	11.6µM*	71.6%
CC1(C)CC(=O)C=C(NC2=CC3OC(c4ccccc4)OCC3OC2=O)C1 (centres undefined)	-4.4	8.91µM*	?	-37.6%	-53.7*	-2.9%	23.1µM*	16.4µM*	6.51µM*	24.3%
S=C(Nc1ccc(Br)cc1)NC1CCCCC1	4.1	10µM*	i	-44.5%	?	51.4%	?	?	?	10.5%
CC(C)(C)S(=O)(=O)/C(C#N)=N/Nc1ccc(Cl)cc1	13.4	?	?	-32.6%	-7.4	?	13µM*	?	?	49.3%
Cc1ccc(-n2[nH]c(=O)c3cccnc32)cc1	-25.7	6.8%	i	-15.8%	-5.7	-0.4%	.	.	.	.
O=C(Nc1cccc(-c2cn3cccnc3n2)c1)c1cc(Br)ccc1Cl	-13.0	22.7%	i	-16.5%	.	-16.2%	.	.	.	.
C=CCn1c(C)cc(C(=O)CSc2nc3ccccc3[nH]2)c1C	18.1	-2.4%	?	-2.0%	36.1	?	.	.	.	.
COc1ccc(Nc2nc(-c3ccccc3)nc3ccccc23)cc1	11.1	?	?	-33.2%	50.6	-29.9%	?	-25.4%	?	5.0%
COc1cccc(O)c1CN1CCC(C(=O)Nc2ccc(Oc3cccnc3)cc2)CC1	2.6	4.2%	i	0.1%	0.9	-20.7%	.	.	.	.
